Data on three compounds can be found in PubChem BioAssay AID504321 (NMMLSC, 2011).

Structures are written as SMILES. Values without a mark were called inactive.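 Rule for the calls: active = GFP response vs DMSO above 150% with enough events counted; inconclusive = fewer than 70 events counted for a yeast strain; inactive = the rest.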

This assay is described as follows: MEP2-GFP expression modulation in yeast, confirmation, flow cytometry, third cherry pick, S. cerevisiae (AID 504321).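 Note: median per-cell GFP fluorescence by flow cytometry across all yeast cells; ratio of sample to DMSO median GFP so 100% equals the DMSO level.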 Conditions: S. cerevisiae MEP2-GFP strain, 3 h, at 10 µM, active compounds read high.
For the compound `O=C(Nc1nc(-c2ccccn2)cs1)c1ccccc1-n1cnnn1`, the GFP response vs DMSO was 94.7%. Next, `COc1ccccc1Nc1nc(NCC(C)C)nc(N)c1[N+](=O)[O-]`: 114%; `COc1cc(OC)cc(C(=O)Nc2ccc(-c3nc4ccccc4o3)cc2)c1`: 110%.
